Legend:
Conditions in all cases: Compound Concentration (nM):1000
EGFR(G719S) = test system: EGFR(G719S)
[1] = test system: EGFR(L747-E749del, A750P)
[2] = test system: EGFR(L747-S752del, P753S)
EGFR(L747-T751del,Sins) = test system: EGFR(L747-T751del,Sins)
EGFR(L858R) = test system: EGFR(L858R)
EGFR(L858R,T790M) = test system: EGFR(L858R,T790M)
EGFR(L861Q) = test system: EGFR(L861Q)
EGFR(S752-I759del) = test system: EGFR(S752-I759del)
EGFR(T790M) = test system: EGFR(T790M)
EGFR = test system: EGFR
EIF2AK1 = test system: EIF2AK1
EPHA1 = test system: EPHA1
EPHA2 = test system: EPHA2
EPHA3 = test system: EPHA3
EPHA4 = test system: EPHA4
EPHA5 = test system: EPHA5
EPHA6 = test system: EPHA6
EPHA7 = test system: EPHA7
EPHA8 = test system: EPHA8
EPHB1 = test system: EPHB1
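Note: KINOMEscan scanMAX binding as percent activity remaining versus control; lower means stronger binding.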

Row | Compound | Percent Control (EGFR(G719S)) | Percent Control [1] | Percent Control [2] | Percent Control (EGFR(L747-T751del,Sins)) | Percent Control (EGFR(L858R)) | Percent Control (EGFR(L858R,T790M)) | Percent Control (EGFR(L861Q)) | Percent Control (EGFR(S752-I759del)) | Percent Control (EGFR(T790M)) | Percent Control (EGFR) | Percent Control (EIF2AK1) | Percent Control (EPHA1) | Percent Control (EPHA2) | Percent Control (EPHA3) | Percent Control (EPHA4) | Percent Control (EPHA5) | Percent Control (EPHA6) | Percent Control (EPHA7) | Percent Control (EPHA8) | Percent Control (EPHB1)
1 | NS(=O)(=O)c1ccc(N/N=C2\C(=O)Nc3ccc(Cl)cc32)cc1 [GW280670X] | 100% | 100% | 100% | 100% | 100% | 100% | 87% | 87% | 100% | 100% | 100% | 100% | 100% | 100% | 96% | 100% | 100% | 100% | 100% | 100%
2 | CCS(=O)(=O)c1ccc(OC)c(Nc2ncc(-c3cccc(OC)c3)o2)c1 [GW580509X] | 98% | 65% | 85% | 100% | 80% | 100% | 81% | 95% | 89% | 83% | 100% | 100% | 100% | 94% | 92% | 100% | 100% | 100% | 100% | 100%
3 | CN(C)c1cc2c(Nc3ccc4c(cnn4Cc4ccccc4)c3)ncnc2cn1 [GW282974X] | – | – | – | – | – | – | – | – | – | – | 100% | 89% | 100% | 98% | 95% | 33% | 87% | 95% | 90% | 90%
4 | C[C@@H](Oc1cc(-n2cnc3ccc(OC4CCN(C)CC4)cc32)sc1C(N)=O)c1ccccc1Cl [GSK579289A] | 59% | 58% | 100% | 100% | 79% | 85% | 64% | 66% | 62% | 75% | 62% | 69% | 100% | 81% | 97% | 100% | 96% | 89% | 81% | 82%
5 | CN(C)CCNC(=O)Nc1ccc(N(C)c2ccnc(Nc3ccc(CS(C)(=O)=O)cc3)n2)cc1.Cl [GW830900A] | 97% | 73% | 79% | 100% | 83% | 60% | 100% | 100% | 64% | 95% | 88% | 76% | 89% | 85% | 100% | 90% | 100% | 81% | 78% | 78%
6 | Cc1cc(O)cc(C)c1/C=C/c1cncc(C(N)=O)c1 [GW435821X] | 67% | 68% | 87% | 100% | 80% | 100% | 71% | 78% | 94% | 78% | 100% | 47% | 62% | 63% | 51% | 88% | 100% | 100% | 28% | 82%
7 | COc1cc(N2CCN(C(C)C)CC2)ccc1Nc1nc(Nc2ccc(F)cc2C(=O)NC[C@@H](O)CO)c2cc[nH]c2n1 [GSK1392956A] | 87% | 83% | 71% | 94% | 73% | 7.6% | 60% | 86% | 4.4% | 76% | 100% | 91% | 94% | 70% | 100% | 100% | 72% | 100% | 100% | 100%
8 | COc1cc2ncn(-c3cc(O[C@H](C)c4ccccc4Cl)c(C(N)=O)s3)c2cc1OC [GSK237701A] | 69% | 100% | 86% | 87% | 100% | 79% | 97% | 100% | 75% | 100% | 92% | 100% | 100% | 100% | 72% | 100% | 83% | 88% | 89% | 81%
9 | CCS(=O)(=O)c1ccc(OC)c(Nc2ncc(-c3cccc(F)c3)o2)c1 [GW621970X] | 92% | 72% | 75% | 84% | 92% | 100% | 79% | 73% | 100% | 85% | 100% | 65% | 100% | 68% | 96% | 100% | 100% | 100% | 100% | 100%
10 | C/C(Nc1ccc(S(N)(=O)=O)cc1)=C1/C(=O)Nc2ccccc21 [GW335962X] | 63% | 93% | 82% | 100% | 100% | 95% | 68% | 100% | 74% | 100% | 100% | 100% | 98% | 100% | 92% | 100% | 85% | 100% | 100% | 100%

From PMC7826789 (International Journal of Molecular Sciences, 2021)
